mHTT CaM bind = mHTT-calmodulin interaction abrogation; inhibition, % at 15 µM; P42858; AlphaScreen His-mHTT/GST-CaM binding, luminescence; actives 3.6% (n = 190,000)
Pf apPOL inh = Pf-apPOL DNA polymerase inhibition; Recombinant Pf-apPOL, molecular beacon fluorescence, 1.5 h; actives 0.25% (n = 210,000); inhibition, % at 10 µM
Of the large screens only hits and unclear results are named; the others gave an inactive call. In the library only some 3.5% were active in any assay of this set; here they are far more common. Cut-off read from the data, not from the text of the source: active = inhibition above about 50%; inactive = the rest.

COc1cc(OC)c(OC)cc1CN1CCCC1c1cc(C)no1 (stereo unspecified)	none
CC(C)(C)N=C1Nc2ccccc2NC12CCCN(C(=O)c1ccccc1)C2 (stereo unspecified)	mHTT CaM bind 82
COC(=O)[C@@H]1N2C(=O)[C@@H](NC(=O)C(C)Oc3ccccc3)[C@H]2SC1(C)C (stereo partly specified)	mHTT CaM bind 66
O=C(Nc1ccc(N2CCCC2)cc1)c1ccccc1[N+](=O)[O-]	mHTT CaM bind 84
Cc1nnc(N2C(=O)C(O)=C(C(=O)c3ccco3)C2c2ccc(Br)cc2)s1 (stereo unspecified)	none
CCc1ccc(C(C)NS(=O)(=O)c2cc3c(s2)CCN(C(C)=O)C3)cc1 (stereo unspecified)	none
COc1ccc(C)cc1NC(=O)c1c(C)c(C)c(C)n1Cc1cccc(F)c1	none
O=C(NCc1ccccc1Cl)c1ccc2c(c1)NC(=O)C(N1CCCC1)S2 (stereo unspecified)	none
COc1cccc(C=Nc2cc(C)cc(C)c2O)c1O	mHTT CaM bind 50.0
O=C1C2=C(Nc3ccccc3SC2c2ccc([N+](=O)[O-])cc2)c2ccccc21 (stereo unspecified)	mHTT CaM bind 66
Cc1ccc2[nH]cc(CCNC(=O)CC3CCN(C(=O)C4CCCCC4)CC3)c2c1	mHTT CaM bind 86
COc1ccccc1NC(=O)c1cc(S(=O)(=O)NCCc2ccc(Cl)cc2)ccc1F	none
O=C(Nc1nc(-c2ccccn2)cs1)c1ccc(S(=O)(=O)N2CCOCC2)cc1	none
COCCNC(=O)c1cc(-c2ccc(OC)c(OC)c2)on1	none
CC(C)CC(=O)N1CCc2c(c(COCc3ccc(Cl)cc3)nn2C)C1	mHTT CaM bind 63
Cc1nn(-c2nc3ccccc3s2)c2c1C(c1ccccc1)CC(=O)N2 (stereo unspecified)	none
Cc1cc(C)c2[nH]c3c(c2c1)CC(NC(=O)C1CCCO1)CC3 (stereo unspecified)	mHTT CaM bind 53.8
O=Cc1[nH]c2ccccc2c1Nc1ccc([N+](=O)[O-])cc1	mHTT CaM bind 100.2
COc1ccc(Nc2cc(C)nc3c(C)cc(C)cc23)c(OC)c1	none
COc1ccc(NC(=O)C2CC(=O)N(CCc3c[nH]c4ccc(C)cc34)C2)cc1 (stereo unspecified)	none
Cc1[nH]c2ccccc2c1SCCNC(=O)c1cccc(Cl)c1	none
O=C1CCC(=O)N1c1ccccc1N1CCOCC1	none (no result: mHTT CaM bind)
Cc1nc(N)sc1-c1csc(Nc2cccc(C(=O)O)c2)n1	none
COc1ccc(S(=O)(=O)N2CCc3nc(NC(=O)c4ccc(C)cc4)sc3C2)cc1	none
COc1ccc(N2C(=O)C3CCCN3C2c2ccc(OC)c(OC)c2)cc1 (stereo unspecified)	none
COc1ccc(C2=NN(C(=O)CCC(=O)O)C(c3cc4ccc(C)cc4nc3Cl)C2)cc1 (stereo unspecified)	none
COc1ccc([C@H]2C[C@@H](O)[C@H](n3cc(COC(=O)c4ccccc4)nn3)CN2Cc2cccs2)cc1	none
CC1(C)CC(=O)C2=C(C1)Nc1ccc3ncccc3c1C2c1ccccn1 (stereo unspecified)	none
CCCCN(CC)S(=O)(=O)c1ccc(C(=O)Nc2nnc(C)o2)cc1	none
Cc1cc(Nc2ccc(C(N)=O)cc2)n2nc(C)c(-c3ccccc3)c2n1	mHTT CaM bind 74
CN(C)c1ccc(NC(=O)CCC2CCCCC2)cc1	mHTT CaM bind 63.1
COc1ccccc1-c1ccc(C=CC(=O)c2ccco2)o1	mHTT CaM bind 58
O=c1[nH]c2c(=O)[nH]c(=S)[nH]c2nc1C=C(O)c1ccccc1	Pf apPOL inh 90 (no result: mHTT CaM bind)
CC(C)Sc1nc2ccc([N+](=O)[O-])cc2s1	none
Cc1ccc(C(=O)Nc2c3c(nn2-c2cccc(Cl)c2)CS(=O)(=O)C3)cc1[N+](=O)[O-]	none
COc1cc(C2C3=C(Nc4c2c(=O)[nH]c(=O)n4C)c2ccccc2C3=O)ccc1O (stereo unspecified)	none
COc1ccc(NC2=C(N(C)C)C(=O)c3ccccc3C2=O)cc1	mHTT CaM bind 63
COc1ccccc1CNS(=O)(=O)c1ccc(F)c(C(=O)Nc2ccc(C)c(Cl)c2)c1	mHTT CaM bind 70
COc1ccc(CCC(=O)NCC2(O)CCCC2)cc1	none
O=C(Nc1ccccc1)c1cccc(I)c1	none
Cc1ccc(C(=O)N2CCC(n3nc(-c4ccsc4)ccc3=O)CC2)cc1	mHTT CaM bind 100
Cc1cccc(NC(=O)CN2C(=O)C(c3ccc(F)cc3)=NC23CCCCCC3)c1	none
c1ccc(C2=NN3C(C2)c2ccccc2OC3c2cccnc2)cc1 (stereo unspecified)	none
COC(=O)c1cc(=O)c2cc(NC(=O)c3ccc(OC(F)(F)F)cc3)ccc2[nH]1	none (no result: mHTT CaM bind)
CC(C)c1ccc(NC(=O)C(c2ccccc2)N(C)C(=O)c2cnccn2)cc1 (stereo unspecified)	none
Nc1nnnn1/N=C/c1cc(Br)ccc1O	mHTT CaM bind active (no result: Pf apPOL inh)
O=C(c1cccc(F)c1)c1coc2ccc(Cl)cc2c1=O	none
Cc1cccc(-n2nc3c(c2NC(=O)/C=C/c2ccco2)CSC3)c1C	mHTT CaM bind 95.0
COc1c(Cl)cc(Cl)cc1C1C(C#N)=C(N)Oc2n[nH]c(-c3cccs3)c21 (stereo unspecified)	mHTT CaM bind 74

Screening data from PubChem BioAssay.
